PubChem BioAssay AID1159580 (chemical genetic matrix, 2015)
Several values for one entry are separate records, joined by “and”; a condition that tells them apart may be missing. Equal values may be shown once. The whole screen tested about 5,500 compounds, of which about 2,000 (36%) were called active. About 18% were inconclusive and are not listed. Cut-off read from the data, not from the text of the source: active = normalized growth mostly below about 0.91 (no sharp cut-off); inconclusive = no clear call, values can overlap the other calls; inactive = mostly above about 0.92. Some of the results follow.

Experiment: chemical genetic growth profiling, strain panel (AID 1159580);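 note: tested at 20 µM; growth read once vehicle control cultures reached saturation at 30 °C; 1 = growth at the plate median or of vehicle wells; lower values mean less growth of the strain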
Details: S. cerevisiae deletion strains, growth OD

Measured: normalized growth

C[C@H]1[C@H]2CCC3C4CC=C5C[C@@H](N(C)C)CC[C@]5(C)C4CC[C@@]32CN1C (stereo partly specified)
active: locus YDR392W, strain spt3, stronger effect = lower value 0.551
inactive: locus YAL013W, strain DEP1, stronger effect = lower value 0.994 | locus YAL021C, strain ccr4, stronger effect = lower value 1.01 | locus YAL026C, strain drs2, stronger effect = lower value 0.997 | locus YAL030W, strain snc1, stronger effect = lower value 0.996 | locus YBL061C, strain skt5, stronger effect = lower value 0.995 | locus YBR009C, strain hhf1, stronger effect = lower value 0.95 | locus YBR021W, strain FUR4, stronger effect = lower value 1 | locus YBR023C, strain chs3, stronger effect = lower value 0.994 | locus YBR171W, strain sec66, stronger effect = lower value 0.983 | locus YBR229C, strain ROT2, stronger effect = lower value 0.956 | locus YBR231C, strain swc5, stronger effect = lower value 0.972 | locus YBR279W, strain paf1, stronger effect = lower value 0.994 | locus YCL011C, strain gbp2, stronger effect = lower value 0.988 | locus YCL016C, strain dcc1, stronger effect = lower value 0.986 | locus YCL029C, strain bik1, stronger effect = lower value 0.988 | locus YCL061C, strain MRC1, stronger effect = lower value 0.994 | locus YCL069W, strain vba3, stronger effect = lower value 1 | locus YCR088W, strain abp1, stronger effect = lower value 0.996 | locus YDL005C, strain med2, stronger effect = lower value 0.992 | locus YDL035C, strain GPR1, stronger effect = lower value 0.949 | locus YDL040C, strain nat1, stronger effect = lower value 0.974 | locus YDL074C, strain BRE1, stronger effect = lower value 1.01 | locus YDL101C, strain DUN1, stronger effect = lower value 0.989 | locus YDL134C, strain PPH21, stronger effect = lower value 0.958 | locus YDL185W, strain tfp1, stronger effect = lower value 0.999 | locus YDL192W, strain arf1, stronger effect = lower value 0.984 | locus YDR001C, strain nth1, stronger effect = lower value 0.993 | locus YDR069C, strain doa4, stronger effect = lower value 0.976 | locus YDR101C, strain arx1, stronger effect = lower value 1.04 | locus YDR137W, strain rgp1, stronger effect = lower value 0.994 | locus YDR150W, strain NUM1, stronger effect = lower value 0.981 | locus YDR159W, strain sac3, stronger effect = lower value 0.941 | locus YDR162C, strain NBP2, stronger effect = lower value 0.989 | locus YDR195W, strain ref2 0.945 | locus YDR297W, strain sur2, stronger effect = lower value 1 | locus YDR318W, strain mcm21, stronger effect = lower value 0.957 | locus YDR334W, strain swr1, stronger effect = lower value 0.996 | locus YDR335W, strain msn5, stronger effect = lower value 0.992 | locus YDR388W, stronger effect = lower value 0.984 | locus YDR502C, strain sam2, stronger effect = lower value 0.977 | locus YEL003W, strain gim4, stronger effect = lower value 0.994 | locus YEL037C, strain rad23, stronger effect = lower value 0.999 | locus YEL061C, strain CIN8 (second series), stronger effect = lower value 0.992 | locus YEL061C, strain CIN8, stronger effect = lower value 0.991 | locus YER015W, strain faa2, stronger effect = lower value 0.986 | locus YER016W, strain bim1, stronger effect = lower value 0.988 | locus YER110C, stronger effect = lower value 0.99 | locus YER111C, strain swi4, stronger effect = lower value 0.992 | locus YER155C, strain BEM2 (second series), stronger effect = lower value 0.867 | locus YER155C, strain BEM2, stronger effect = lower value 0.999 | locus YER167W, strain BCK2, stronger effect = lower value 0.999 | locus YFR010W, strain ubp6, stronger effect = lower value 0.997 | locus YGL078C, strain dbp3, stronger effect = lower value 0.996 | locus YGL086W, strain mad1, stronger effect = lower value 1.02 | locus YGL167C, strain pmr1, stronger effect = lower value 0.981 | locus YGL173C, strain kem1, stronger effect = lower value 0.99 | locus YGL227W, strain vid30, stronger effect = lower value 0.985 | locus YGL240W, strain doc1, stronger effect = lower value 0.967 | locus YGL248W, strain PDE1, stronger effect = lower value 0.965 | locus YGL253W, strain hxk2, stronger effect = lower value 0.974 | locus YGR078C, strain PAC10, stronger effect = lower value 0.981 | locus YGR135W, strain pre9, stronger effect = lower value 0.968 | locus YGR252W, strain gcn5, stronger effect = lower value 0.939 | locus YHR013C, strain ard1, stronger effect = lower value 0.918 | locus YHR027C, strain rpn1, stronger effect = lower value 0.997 | locus YHR030C, strain SLT2, stronger effect = lower value 1 and 1.01 | locus YHR079C, strain IRE1 (second series), stronger effect = lower value 0.996 | locus YHR079C, strain IRE1, stronger effect = lower value 1.01 | locus YHR094C, strain hxt1, stronger effect = lower value 0.975 | locus YHR129C, strain ARP1, stronger effect = lower value 0.994 | locus YHR142W, strain chs7, stronger effect = lower value 0.99 | locus YHR200W, strain rpn10, stronger effect = lower value 0.986 | locus YIL066C, strain RNR3, stronger effect = lower value 0.986 | locus YIL073C, strain SPO22, stronger effect = lower value 0.957 | locus YIL125W, strain kgd1, stronger effect = lower value 0.995 | locus YIR030C, strain dcg1, stronger effect = lower value 0.999 | locus YJL092W, strain hpr5, stronger effect = lower value 0.992 | locus YJL095W, strain BCK1 (second series), stronger effect = lower value 0.991 | locus YJL095W, strain BCK1, stronger effect = lower value 0.963 and 0.999 | locus YJL115W, strain asf1, stronger effect = lower value 1 | locus YJL129C, strain trk1, stronger effect = lower value 0.99 | locus YJL134W, strain LCB3, stronger effect = lower value 0.993 | locus YJL154C, strain vps35, stronger effect = lower value 1 | locus YJL164C, strain tpk1, stronger effect = lower value 0.996 | locus YJL166W, strain qcr8, stronger effect = lower value 0.986 | locus YJL168C, strain set2, stronger effect = lower value 0.993 | locus YJL187C, strain SWE1 (second series), stronger effect = lower value 0.98 | locus YJL187C, strain SWE1, stronger effect = lower value 0.994 | locus YJR043C, strain POL32, stronger effect = lower value 0.993 | locus YJR066W, strain TOR1, stronger effect = lower value 0.958
